From PubChem BioAssay (NCATS)
Where “and” joins values, the source holds several entries; their conditions need not be identical. Equal values may be shown once. Records with an inconclusive call do not appear. Where a call stands in place of a potency, no number is given. A structure can be active in one record and inactive in another. Calls of active or inactive are those of the source. Unless noted, calls come from the whole dose curve.

Target: Peroxisome proliferator-activated receptor delta (Homo sapiens) (UniProt Q03181)
Sequence (Q03181 whole entry, looked up): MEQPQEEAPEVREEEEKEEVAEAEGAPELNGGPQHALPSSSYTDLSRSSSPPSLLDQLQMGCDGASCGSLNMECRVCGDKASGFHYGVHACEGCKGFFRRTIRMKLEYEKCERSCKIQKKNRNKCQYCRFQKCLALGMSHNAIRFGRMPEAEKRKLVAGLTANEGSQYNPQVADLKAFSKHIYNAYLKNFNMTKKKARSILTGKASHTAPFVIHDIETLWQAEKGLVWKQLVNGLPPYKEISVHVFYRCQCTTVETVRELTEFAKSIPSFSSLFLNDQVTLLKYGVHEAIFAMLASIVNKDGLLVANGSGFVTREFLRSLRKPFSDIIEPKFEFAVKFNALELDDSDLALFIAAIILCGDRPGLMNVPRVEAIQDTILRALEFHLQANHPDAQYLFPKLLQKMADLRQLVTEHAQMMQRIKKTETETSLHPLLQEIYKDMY
Assay: qHTS assay for small molecule agonists of peroxisome proliferator-activated receptor delta signaling (AID 588534)
Details: HEK293T PPARdelta-UAS-bla, beta-lactamase ratio, 18 h; series mostly up to 76.7 µM
In short: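 Titration series tested in agonist mode on beta-lactamase reporter cells; 18 hrs at 37 C after a 5 hr pre-incubation. Readout: CCF4 fluorescence, 2 hrs RT. Hill equation gives EC50 and maximal response.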
In the case of `CCCCCCCCCC(CC)c1ccc(S(=O)(=O)O)cc1` (stereo not given), the outcome is reported as “inactive”. For `O=C1NS(=O)(=O)c2ccccc21`, the outcome was “inactive”. With `CC(C)(C)c1ccc(O)c(O)c1` the outcome was “inactive”. For `ClC1=C(Cl)[C@]2(Cl)[C@@H]3[C@@H]4C[C@@H]([C@H]5O[C@@H]45)[C@@H]3[C@@]1(Cl)C2(Cl)Cl`, the outcome was “inactive”. For `Nc1ccc([N+](=O)[O-])cc1O`, the outcome was “inactive”. In the case of `COc1ccc(C(c2ccc(OC)cc2)C(Cl)(Cl)Cl)cc1`, the outcome is reported as “inactive”. In the case of `CN(C)NC(=O)CCC(=O)O`, the outcome is reported as “inactive”. For `Nc1nc2ccc([N+](=O)[O-])cc2s1`, the outcome was “inactive”. For `OCc1c[nH]c2ccccc12`, the outcome was “inactive”. For `Nc1ccc(O)c([N+](=O)[O-])c1`, the outcome was “inactive”. With `O=c1cc(-c2ccccc2)oc2ccccc12` the outcome was “inactive”. With `Brc1ccccc1-c1ccccc1` the outcome was “inactive”. For `Clc1cnc(Oc2ccc(Oc3ncc(Cl)cc3Cl)cc2)c(Cl)c1`, the outcome was “inactive”. In the case of `C[C@]12C[C@H](O)[C@H]3[C@@H](CCC4=CC(=O)CC[C@@]43C)[C@@H]1CC[C@@H]2C(=O)CO`, the outcome is reported as “inactive”. For `CN(C)c1ccc(N=NS(=O)(=O)O)cc1`, the outcome was “inactive”. With `CCCCC(CC)COC(=O)c1ccc(N(C)C)cc1` (stereo not given) the outcome was “inactive”. With `CCCCCCCCCCCCCC(=O)OC(C)C` the outcome was “inactive”. For `C=CCNC(N)=S`, the outcome was “inactive”. For `CN1C(=O)c2ccccc2C1=O`, the outcome was “inactive”. In the case of `Nc1ccccc1N`, the outcome is reported as “inactive”. With `O=S(=O)(O)C(F)(F)C(F)(F)C(F)(F)C(F)(F)F` the outcome was “inactive”. For `COC(=O)c1c(Cl)c(Cl)c(C(=O)OC)c(Cl)c1Cl`, the outcome was “inactive”. In the case of `S=c1[nH]c2ccccc2s1`, the outcome is reported as “inactive”. For `Cc1ccc(N)cc1O`, the outcome was “inactive”. In the case of `CC(C)C(C)(C)C(C)(C)C(C)(C)S`, the outcome is reported as “inactive”. In the case of `CCCCCCCCCCCCCCCC[N+](C)(C)C`, the outcome is reported as “inactive”. With `O=C(NO)c1ccccc1` the outcome was “inactive”. In the case of `CC1=NN(c2ccccc2)C(=O)C1`, the outcome is reported as “inactive”. With `CCCOC(=O)c1ccc(O)cc1` the outcome was “inactive”. In the case of `CO/C=C(/C(=O)OC)c1ccccc1Oc1cc(Oc2ccccc2C#N)ncn1`, the outcome is reported as “inactive”. In the case of `[Cl][In]([Cl])[Cl]`, the outcome is reported as “inactive”. With `CCCCOC(=O)c1ccccc1C(=O)OCc1ccccc1` the outcome was “inactive”. With `CCCCCCCCOc1ccc(C(=O)c2ccccc2)c(O)c1` the outcome was “inactive”. For `COc1ccccc1O`, the outcome was “inactive”. In the case of `Nc1ccc(Sc2ccc(N)cc2)cc1`, the outcome is reported as “inactive”.

System: not listed separately
Assay: qHTS assay for small molecule antagonists of peroxisome proliferator-activated receptor delta signaling (AID 588535; active = well fitted inhibition curve with a large enough effect in the signal ratio, with a control signal flat, not every such curve was filed as active; the % refers to the signal ratio;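 for max response: cells co-treated with a PPAR-delta agonist as stimulator during compound exposure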)
Details: HEK293T PPARd-UAS-bla, beta-lactamase FRET ratio, 18 h; 460 nm channel
In short: (§1)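 Compounds tested in titration on PPAR-delta-UAS-bla HEK293T cells grown in charcoal/dextran-stripped serum (2%); beta-lactamase activity read via CCF4 emission at 460 and 530 nm.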
For `CCCCCCCCCC(CC)c1ccc(S(=O)(=O)O)cc1` (stereo not given), the max response was -20.6% and 1.67%. `ClC1=C(Cl)[C@]2(Cl)[C@@H]3[C@@H]4C[C@@H]([C@H]5O[C@@H]45)[C@@H]3[C@@]1(Cl)C2(Cl)Cl` gave a max response of 34.4%. With `CN(C)NC(=O)CCC(=O)O` the max response was -12.7% and 32.6%. Compound `Clc1cnc(Oc2ccc(Oc3ncc(Cl)cc3Cl)cc2)c(Cl)c1` has a max response of 17%. `CS(=O)(=O)c1ccc(C(=O)C2C(=O)CCCC2=O)c([N+](=O)[O-])c1` gave a max response of 30.2%. In the case of `O=S(=O)(O)C(F)(F)C(F)(F)C(F)(F)C(F)(F)F`, the max response is reported as 48.3% and 16.2%. `CCCCCCCCCCCCCCCC[N+](C)(C)C` gave a max response of -6.14%. With `CCCCOC(=O)c1ccccc1C(=O)OCc1ccccc1` the max response was -18.4% and -2.86%.

Target: Peroxisome proliferator-activated receptor delta (Homo sapiens) (UniProt Q03181)
Assay: as above
Details: HEK293T PPARd-UAS-bla, beta-lactamase FRET ratio, 18 h; series mostly up to 76.7 µM
In short: as §1
In the case of `CCCCCCCCCC(CC)c1ccc(S(=O)(=O)O)cc1` (stereo not given), the Potency is reported as “inactive”. In the case of `ClC1=C(Cl)[C@]2(Cl)[C@@H]3[C@@H]4C[C@@H]([C@H]5O[C@@H]45)[C@@H]3[C@@]1(Cl)C2(Cl)Cl`, the Potency is reported as “inactive”. For `CN(C)NC(=O)CCC(=O)O`, the Potency was “inactive”. In the case of `Clc1cnc(Oc2ccc(Oc3ncc(Cl)cc3Cl)cc2)c(Cl)c1`, the Potency is reported as “inactive”. With `CS(=O)(=O)c1ccc(C(=O)C2C(=O)CCCC2=O)c([N+](=O)[O-])c1` the Potency was “inactive”. In the case of `O=S(=O)(O)C(F)(F)C(F)(F)C(F)(F)C(F)(F)F`, the Potency is reported as “inactive”. With `CCCCCCCCCCCCCCCC[N+](C)(C)C` the Potency was “inactive”. With `CCCCOC(=O)c1ccccc1C(=O)OCc1ccccc1` the Potency was “inactive”.

Target: Peroxisome proliferator-activated receptor gamma (Homo sapiens) (UniProt P37231)
Sequence (P37231 whole entry, looked up): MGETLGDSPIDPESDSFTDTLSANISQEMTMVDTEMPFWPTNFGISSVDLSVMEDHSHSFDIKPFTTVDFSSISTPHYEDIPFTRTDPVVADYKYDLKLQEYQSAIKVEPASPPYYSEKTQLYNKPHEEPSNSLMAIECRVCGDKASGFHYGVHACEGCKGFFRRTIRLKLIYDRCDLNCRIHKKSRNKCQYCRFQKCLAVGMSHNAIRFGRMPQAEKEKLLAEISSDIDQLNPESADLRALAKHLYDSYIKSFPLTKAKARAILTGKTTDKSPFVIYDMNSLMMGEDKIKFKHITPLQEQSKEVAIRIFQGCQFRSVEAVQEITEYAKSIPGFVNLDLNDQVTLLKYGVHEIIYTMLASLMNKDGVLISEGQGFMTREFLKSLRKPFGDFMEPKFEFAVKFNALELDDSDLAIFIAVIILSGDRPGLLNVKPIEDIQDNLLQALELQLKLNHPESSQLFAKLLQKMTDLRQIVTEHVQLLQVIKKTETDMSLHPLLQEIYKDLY
Assay: qHTS assay for small molecule agonists of peroxisome proliferator-activated receptor gamma signaling (AID 588536; active = well fitted curve in the direction sought with a large enough effect in the signal ratio, with a control signal flat, not every such curve was filed as active; the % refers to the signal ratio)
Details: HEK293 PPARg-UAS-bla, beta-lactamase ratio, 16 h, percent of rosiglitazone response, DMSO as zero; series mostly up to 76.7 µM
In short: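 Beta-lactamase reporter read-out: CCF4 fluorescence (ex 405, em 460/530 nm) after 2 h at RT. HEK293 GeneBLAzer cells were treated for 16 h at 37 C. Hill fits gave EC50 and efficacy versus 2 uM rosiglitazone (100%) and DMSO (0%).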
In the case of `CCCCCCCCCC(CC)c1ccc(S(=O)(=O)O)cc1` (stereo not given), the outcome is reported as “inactive”. For `COc1ccc(C(c2ccc(OC)cc2)C(Cl)(Cl)Cl)cc1`, the outcome was “inactive”. With `CN(C)NC(=O)CCC(=O)O` the outcome was “inactive”. With `O=S(=O)(O)C(F)(F)C(F)(F)C(F)(F)C(F)(F)F` the outcome was “inactive”. In the case of `CCCCOC(=O)c1ccccc1C(=O)OCc1ccccc1`, the outcome is reported as “inactive”. With `Nc1ccc(Sc2ccc(N)cc2)cc1` the outcome was “inactive”. For `O=C(O)c1cc(Oc2ccc(C(F)(F)F)cc2Cl)ccc1[N+](=O)[O-]`, the outcome was “inactive”.

Target: Peroxisome proliferator-activated receptor gamma (Homo sapiens) (UniProt P37231)
Assay: qHTS assay for small molecule antagonists of peroxisome proliferator-activated receptor gamma signaling (AID 588537; active = well fitted inhibition curve with a large enough effect in the signal ratio, with a control signal flat, not every such curve was filed as active; the % refers to the signal ratio; note: potency is the fitted concentration of half-maximal effect)
Details: HEK293 PPARg-UAS-bla, beta-lactamase ratio, antagonist mode; series mostly up to 76.8 µM
In short: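 HEK293 cells, PPAR-gamma-UAS-bla, 3000/well. Pre-incubation 6-6.5 h, 37 C. Compound titration with rosiglitazone 50 nM final, 16 h. CCF4 dye, 2 h RT, dual-emission fluorescence.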
In the case of `CCCCCCCCCC(CC)c1ccc(S(=O)(=O)O)cc1` (stereo not given), the Potency is reported as “inactive”. With `COc1ccc(C(c2ccc(OC)cc2)C(Cl)(Cl)Cl)cc1` the Potency was “inactive and 28.2 µM (active)”. In the case of `CN(C)NC(=O)CCC(=O)O`, the Potency is reported as “inactive”. For `Clc1cnc(Oc2ccc(Oc3ncc(Cl)cc3Cl)cc2)c(Cl)c1`, the Potency was “inactive”. With `CS(=O)(=O)c1ccc(C(=O)C2C(=O)CCCC2=O)c([N+](=O)[O-])c1` the Potency was “inactive”. With `O=S(=O)(O)C(F)(F)C(F)(F)C(F)(F)C(F)(F)F` the Potency was “inactive”. In the case of `CCCCCCCCCCCCCCCC[N+](C)(C)C`, the Potency is reported as “inactive”. In the case of `Nc1ccc(Sc2ccc(N)cc2)cc1`, the Potency is reported as “inactive”.

Target: Vitamin D3 receptor (Homo sapiens) (UniProt P11473)
Sequence (P11473 whole entry, looked up): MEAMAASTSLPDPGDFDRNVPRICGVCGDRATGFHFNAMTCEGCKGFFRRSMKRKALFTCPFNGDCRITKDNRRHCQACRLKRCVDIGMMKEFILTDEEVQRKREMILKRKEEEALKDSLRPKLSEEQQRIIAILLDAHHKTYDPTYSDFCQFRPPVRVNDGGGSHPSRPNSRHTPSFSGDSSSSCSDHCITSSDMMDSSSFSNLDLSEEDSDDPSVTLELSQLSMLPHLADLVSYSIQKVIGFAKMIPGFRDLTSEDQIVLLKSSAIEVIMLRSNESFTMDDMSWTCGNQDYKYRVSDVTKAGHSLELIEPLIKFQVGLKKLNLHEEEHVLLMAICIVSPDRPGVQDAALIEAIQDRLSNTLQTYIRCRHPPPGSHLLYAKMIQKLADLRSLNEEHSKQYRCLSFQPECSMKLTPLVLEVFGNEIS
Assay: qHTS assay for small molecule antagonists of vitamin D receptor signaling (AID 588541);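 note: receptor activated by calcitriol during compound treatment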
Details: HEK293T VDR-UAS-bla, beta-lactamase ratio, antagonist mode; series mostly up to 76.7 µM
In short: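 VDR-UAS-bla HEK293T cells (2000/well, 2% charcoal-stripped FBS) were treated with titrated compounds plus 1-alpha,25-dihydroxyvitamin D3 (50 nM or 3 nM final) for 16 h at 37 C. CCF4 beta-lactamase fluorescence was read; Hill fits gave IC50.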
In the case of `ClC1=C(Cl)[C@]2(Cl)[C@@H]3[C@@H]4C[C@@H]([C@H]5O[C@@H]45)[C@@H]3[C@@]1(Cl)C2(Cl)Cl`, the Potency is reported as “inactive”. In the case of `COc1ccc(C(c2ccc(OC)cc2)C(Cl)(Cl)Cl)cc1`, the Potency is reported as “inactive”. With `CN(C)NC(=O)CCC(=O)O` the Potency was “inactive”. With `Clc1cnc(Oc2ccc(Oc3ncc(Cl)cc3Cl)cc2)c(Cl)c1` the Potency was “inactive”. With `CS(=O)(=O)c1ccc(C(=O)C2C(=O)CCCC2=O)c([N+](=O)[O-])c1` the Potency was “inactive”. For `O=S(=O)(O)C(F)(F)C(F)(F)C(F)(F)C(F)(F)F`, the Potency was “inactive”. For `CCCCCCCCCCCCCCCC[N+](C)(C)C`, the Potency was “inactive”. With `CO/C=C(/C(=O)OC)c1ccccc1Oc1cc(Oc2ccccc2C#N)ncn1` the Potency was “inactive”. In the case of `Nc1ccc(Sc2ccc(N)cc2)cc1`, the Potency is reported as “inactive”.
